40 compounds from PubChem BioAssay (Tox21) can be followed below.

The structures appear in SMILES notation. Where “and” joins values, the source holds several entries; their conditions need not be identical. Equal entries are not always repeated. Inconclusive results are not listed. Where a call stands in place of a potency, no number is given. Calls of active or inactive are those of the source. Calls follow the shape of the dose curve; as a rule, active = well fitted activation curve with a large enough effect in the repeat runs; inconclusive = weak or mixed curves; inactive = no such curve, though single readings can be large or run the other way.
Potency is read from the fitted curve at half-maximal effect.

This test deals with Aryl hydrocarbon receptor (Homo sapiens) (UniProt P35869). As to the kind of experiment: qHTS assay to identify small molecule that activate the aryl hydrocarbon receptor (AhR) signaling pathway (AID 743085). Also: nearly all actives have a fitted effect of over 15% in size. To be noted: HepG2 AhR-luc (HG2L7.5c1), luciferase, 24 h; series mostly up to 70.3 µM. The procedure, abridged: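 Stably transfected human liver carcinoma cells (HG2L7.5c1; 20 DRE-firefly luciferase) were incubated 5 h, dosed, and kept 24 h at 37C. Agonism was scored from increased luciferase luminescence.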
Aryl hydrocarbon receptor (Homo sapiens), sequence (P35869 whole entry, looked up): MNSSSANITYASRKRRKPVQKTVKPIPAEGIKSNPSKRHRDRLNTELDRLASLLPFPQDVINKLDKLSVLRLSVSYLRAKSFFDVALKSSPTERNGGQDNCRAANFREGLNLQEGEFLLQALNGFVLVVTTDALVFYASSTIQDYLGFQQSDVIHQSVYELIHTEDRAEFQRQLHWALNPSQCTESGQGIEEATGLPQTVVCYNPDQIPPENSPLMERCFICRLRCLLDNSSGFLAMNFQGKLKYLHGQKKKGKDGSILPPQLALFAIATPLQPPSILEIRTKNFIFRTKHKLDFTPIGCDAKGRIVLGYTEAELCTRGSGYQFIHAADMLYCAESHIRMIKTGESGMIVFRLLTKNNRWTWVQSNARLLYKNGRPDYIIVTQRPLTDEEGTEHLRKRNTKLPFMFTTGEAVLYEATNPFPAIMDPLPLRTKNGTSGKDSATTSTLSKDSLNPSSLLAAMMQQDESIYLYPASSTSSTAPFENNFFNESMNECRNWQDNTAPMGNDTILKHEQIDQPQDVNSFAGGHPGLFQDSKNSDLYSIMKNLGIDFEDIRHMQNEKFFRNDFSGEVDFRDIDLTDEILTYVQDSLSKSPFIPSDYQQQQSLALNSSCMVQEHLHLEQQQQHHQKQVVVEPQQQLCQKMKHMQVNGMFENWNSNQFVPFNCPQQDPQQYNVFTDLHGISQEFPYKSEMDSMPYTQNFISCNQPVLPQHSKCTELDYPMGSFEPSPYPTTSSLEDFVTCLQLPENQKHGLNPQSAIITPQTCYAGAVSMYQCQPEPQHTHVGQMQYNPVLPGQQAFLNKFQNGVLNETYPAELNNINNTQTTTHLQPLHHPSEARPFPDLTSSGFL
`CCCCCC=CCC=CCCCCCCCC(=O)OCC`: the Potency entry is “inactive”. With `O=C(Nc1ccc([N+](=O)[O-])cc1)Nc1ccc([N+](=O)[O-])cc1`, the Potency result was “inactive”. In the case of `C/C=C/C=C/CCCCCCCO`, the Potency result is “inactive”.

For the compound `C=CC(C)=CCC=C(C)C`, the Potency entry is “inactive”.

For the compound `CCOC(=O)/C=C/C(=O)O`, the Potency result was “inactive”. For the compound `CNC(=O)N(c1ccccc1)c1ccccc1`, the Potency result was “inactive”.

In the case of `CC(Cl)C(Cl)Cl` (stereo not given), the Potency entry was “inactive”.

As for `CC(C)c1nnc2ccc(-c3ocnc3-c3cc(F)ccc3F)cn12`, the Potency result is “inactive”. `CCOC(=O)[C@@H](C)Oc1ccc(Oc2nc3ccc(Cl)cc3o2)cc1`: the Potency entry was “inactive”. As to `CCCCCCCCCCCCCCC[C@H](O)[C@@H](N)CO`, the Potency result is “inactive”. Same read-out and setting: under `CC(=O)Oc1ccc2c(c1)CC[C@@H]1[C@@H]2CC[C@]2(C)[C@@H](O)CC[C@@H]12` stands “inactive”.

As to `C=CCOC(=O)/C=C\C(=O)OCC=C`, the Potency result was “inactive”. Consider `CC1CC(O)CC(C)(C)C1` (stereo not given), for which the Potency entry was “inactive”.

On to `COc1ccc(C(=O)c2cccc(O)c2)c(OC)c1`, for which the Potency is 17.2 µM (active). Same read-out and setting: then `CO[Si](C)(OC)OC`, with “inactive”; and `Cc1nc2ccccc2s1`, with “inactive”; and `CN(C)C(=O)Nc1ccc(Oc2ccc(Cl)cc2)cc1`, with “inactive”.

On to `C[Si](NC1CCCCC1)(NC1CCCCC1)NC1CCCCC1`, for which the Potency result is “inactive”. In the case of `CCCCCCCC/C=C\CCCCCCCC(=O)OC(CO)CO`, the Potency result was “inactive”. Same read-out and setting: under `Cc1oncc1C(=O)Nc1ccc(C(F)(F)F)cc1` stands 1.14 µM (active) and 21.7 µM (active). For the compound `CSc1ccc(Oc2ccc(S(N)(=O)=O)cc2CN(C)C)cc1C`, the Potency entry was “inactive”.

On to `Cc1nc2ccccn2c(=O)c1CCN1CCC(C(=O)c2ccc(F)cc2)CC1`, for which the Potency result was “inactive”. In the case of `CN1CCN(c2c(F)cc3c(=O)c(C(=O)O)cn4c3c2OCN4C)CC1`, the Potency entry was “inactive”.

As to `[O]=[Bi]`, the activation was -0.231% [at 8.47 µM] (inactive). As to `CCC(C(=O)OCCOCCN(CC)CC)c1ccccc1` (stereo not given), the Potency result is “inactive”. For `CC(N)CN` (stereo not given), the Potency result is “inactive”. Same read-out and setting: then `CCOC(=O)c1ccccc1C`, with “inactive”; and `Nc1nccs1`, with “inactive”.

As to `CC[C@@H]([C@H](C)O)n1ncn(-c2ccc(N3CCN(c4ccc(OC[C@@H]5CO[C@@](Cn6cncn6)(c6ccc(F)cc6F)C5)cc4)CC3)cc2)c1=O`, the Potency entry was “inactive”.

Take `CC(C)CCCC(=O)O`: the Potency result was “inactive”. For `CN(C(=O)C(Cl)Cl)c1ccc(OC(=O)c2ccco2)cc1`, the Potency entry was “inactive”. Still for that read-out and setting: then `CN1C(=O)CC(C)(c2ccccc2)C1=O` (stereo not given), with “inactive”; and `N#C[C@@H]1C[C@@H]2C[C@@H]2N1C(=O)[C@@H](N)C12CC3CC(CC(O)(C3)C1)C2`, with “inactive”; and `Cc1occc1C(=O)Nc1ccc(C(=O)N2CCC(F)(F)/C(=C\C(=O)N3CCC(N4CCCCC4)CC3)c3ccccc32)cc1`, with “inactive”.

In the case of `CCc1nn(CCCN2CCN(c3cccc(Cl)c3)CC2)c(=O)n1CCOc1ccccc1`, the Potency entry is “inactive”. As to `OCC1CC=CCC1` (stereo not given), the Potency result was “inactive”. In the case of `O=C(c1ccc(O)cc1)c1ccc(Cl)cc1`, the Potency entry was “inactive”. As for `CO/N=C1\CN(c2nc3c(cc2F)c(=O)c(C(=O)O)cn3C2CC2)CC1CN` (stereo not given), the Potency result was “inactive”. On the same count and under the same terms, then `CCCCC(CC)C(=O)OCCOCCOCCOCCOC(=O)C(CC)CCCC` (stereo not given), with “inactive”; and `CC(=O)OCC(=O)[C@H]1CC[C@H]2[C@@H]3CCC4=CC(=O)CC[C@]4(C)[C@H]3CC[C@]12C`, with “inactive”.
